The campaign covered roughly 310,000 compounds. About 2,200 (0.71%) showed an effect of 50% or more. The effect is printed as a negative number. Many of the other results were omitted from the sample, so strong results are more common in it than they were.
These compounds were tested against human ether-à-go-go-related gene (hERG) potassium channel (human, UniProt Q12809) (assay: primary screen, population patch clamp on CHO cells stably expressing hERG; higher = less effect of the substance).
Chain of human ether-à-go-go-related gene (hERG) potassium channel (Q12809 whole entry, looked up): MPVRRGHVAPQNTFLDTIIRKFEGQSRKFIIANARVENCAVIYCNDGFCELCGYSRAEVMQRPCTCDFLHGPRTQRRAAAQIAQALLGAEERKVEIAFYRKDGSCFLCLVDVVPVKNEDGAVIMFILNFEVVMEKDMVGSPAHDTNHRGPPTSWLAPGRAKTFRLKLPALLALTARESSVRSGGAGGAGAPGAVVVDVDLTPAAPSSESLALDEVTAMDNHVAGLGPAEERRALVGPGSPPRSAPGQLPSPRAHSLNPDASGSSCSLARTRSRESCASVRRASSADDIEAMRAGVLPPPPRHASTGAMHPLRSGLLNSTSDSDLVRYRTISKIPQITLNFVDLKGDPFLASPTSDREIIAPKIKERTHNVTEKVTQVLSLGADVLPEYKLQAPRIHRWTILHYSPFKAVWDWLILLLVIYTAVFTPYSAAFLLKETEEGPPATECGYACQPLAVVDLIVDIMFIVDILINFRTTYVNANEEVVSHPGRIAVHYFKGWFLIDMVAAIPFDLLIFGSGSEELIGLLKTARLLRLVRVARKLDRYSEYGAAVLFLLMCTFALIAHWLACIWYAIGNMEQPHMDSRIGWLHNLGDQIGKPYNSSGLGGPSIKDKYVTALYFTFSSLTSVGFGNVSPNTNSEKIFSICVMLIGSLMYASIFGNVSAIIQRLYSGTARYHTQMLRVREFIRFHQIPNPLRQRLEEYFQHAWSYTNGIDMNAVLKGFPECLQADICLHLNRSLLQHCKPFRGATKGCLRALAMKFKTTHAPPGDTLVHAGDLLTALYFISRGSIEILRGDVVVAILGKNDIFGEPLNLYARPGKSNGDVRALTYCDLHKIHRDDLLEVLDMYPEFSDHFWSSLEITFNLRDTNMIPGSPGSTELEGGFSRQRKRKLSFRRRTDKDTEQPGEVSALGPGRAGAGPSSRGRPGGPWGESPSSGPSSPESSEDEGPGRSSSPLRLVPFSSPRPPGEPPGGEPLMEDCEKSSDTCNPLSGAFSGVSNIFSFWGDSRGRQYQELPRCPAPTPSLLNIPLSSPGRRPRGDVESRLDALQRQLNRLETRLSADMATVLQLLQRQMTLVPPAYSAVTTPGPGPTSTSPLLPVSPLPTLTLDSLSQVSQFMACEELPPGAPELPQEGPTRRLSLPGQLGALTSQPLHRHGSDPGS

Structure (SMILES)	hERG current change (%, negative = inhibition) at 1uM [%]
COc1ccc(NC(=O)CSc2nc3ccccc3c(=O)n2CCCO)cn1	-26.1
CC(=O)/C=C\c1ccccc1OC(=O)c1cc2ccccc2oc1=O	16.3
CCOc1cc(CN2CCCC(CO)(Cc3ccc(F)cc3F)C2)ccc1OC (stereo not shown)	-10.8
COc1cc2c(cc1OC)CN(CC(=O)Nc1ccc(Cl)cc1Cl)CC2	2.03
Cl.O=S(=O)(NC1CCN(Cc2ccccc2)CC1)c1ccc2ccccc2c1	4.69
O=C(NCCCN1CCCC1=O)C1CCN(S(=O)(=O)c2cccc(C(F)(F)F)c2)CC1	23.6
Cc1nc2ccc([N+](=O)[O-])cc2c(=O)n1Cc1ccc(Br)cc1	14.8
O=C(O)C(=O)O.c1ccc(-c2ccccc2OCCCN2CCCC2)cc1	-49.4
COc1cc(CNCCc2ccc(S(N)(=O)=O)cc2)ccc1OCc1ccc(Cl)cc1.Cl	-1.77
CCOC(=O)C1(CCc2ccccc2)CCN(Cc2cnc(N(C)C)s2)CC1	-86.4
CC(C)CN1CCN(Cc2nc3ccccc3s2)CC1CCO (stereo not shown)	-5.53
CCOC(=O)C1=C(COC(=O)/C=C/c2cccc(Br)c2)NC(=O)NC1C (stereo not shown)	-7.77
CC(NC(=O)CCC(=O)N1CCCCCC1)c1ccccc1 (stereo not shown)	16.8
COC(C(=O)Nc1ccc(S(=O)(=O)Nc2c(C)cccc2C)cc1)c1ccccc1 (stereo not shown)	-69.6
CC1CC(C)CN(CCOc2ccc(Br)cc2)C1.O=C(O)C(=O)O (stereo not shown)	-12.4
CN1CCN(c2ccc(NC(=O)c3cc4ccccc4o3)cc2)CC1	-14.8
O=C(NCc1ccco1)C1CCN(S(=O)(=O)c2ccc(-n3cnnn3)cc2)CC1	-62.1
Cc1ccc2nc(CSc3nnc(-c4ccco4)o3)cc(=O)n2c1	-54
CC1CCN(CCc2nc3cc(NS(=O)(=O)c4ccccc4)ccc3n2C)CC1	-53.3
Cc1ccc(S(=O)(=O)NC(C)C(=O)NC2CCCCCC2)cc1 (stereo not shown)	-2.05
Cc1cccc(NC(=O)CN2CCN(C(=O)C(C)Oc3ccc(C#N)cc3)CC2)c1C (stereo not shown)	-54.7
C=CCn1c(SCC(=O)N(CC)C2CCS(=O)(=O)C2)nc2cc(C(=O)O)ccc2c1=O (stereo not shown)	16.4

Structure (SMILES)	hERG current change (%, negative = inhibition) at 1uM [%]
COc1ccc2c(c1)c1c(n2C(C)=O)C(OC(C)=O)=NCC1	2.42
O=C(NCc1ccncc1)c1nc(-c2cccs2)no1	-0.652
COCc1ccc(C(=O)N(C)CC2CCCN(CCc3ccccc3F)C2)o1 (stereo not shown)	-11.7
CC1(C)CN(c2ccc(C(=O)c3ccccc3)cc2)C1=O	6.95
CN(C)C1=NC[C@H](Cc2ccccc2)N1CCCCc1ccccc1	-42.2
CC[n+]1c(/C=C/C=C/N(C(C)=O)c2ccccc2)sc2ccccc21.[I-]	-52.2
CC(=O)N1CCc2cc(Br)cc(S(=O)(=O)CCC(=O)N3CCN(c4ccccn4)CC3)c21	6.2
Cn1c(SCC(=O)NCc2ccco2)nnc1-c1cccs1	8.99
OC1CCC(NC(=S)Nc2ccc(SC(F)F)cc2)CC1 (stereo not shown)	6.06
O=C(CCCN1CCC(n2c(=O)[nH]c3ccccc32)CC1)c1ccc(F)cc1	-80.8
CCc1cc2c(SCC(=O)N(C)C3CCS(=O)(=O)C3)ncnc2s1 (stereo not shown)	-7.21
COc1ccc(C(=O)NCC(=O)OC2CCCCC2=O)cc1 (stereo not shown)	-0.0213
Cc1cc(C(=O)NC2CC(C)(C)Cc3c2cnn3-c2cccc(F)c2)n(C)n1 (stereo not shown)	3.12
O=C(Cn1ncc2c1-c1ccccc1OC2)N1CCN(Cc2ccc3c(c2)OCO3)CC1	-31
CCn1cc(C(=O)NCCCOC)c(=O)c2cc(S(=O)(=O)N(C)C3CCCCC3)ccc21	-2.67
Cc1ccc(C(=O)N/C(=C\c2ccc(-c3ccccc3[N+](=O)[O-])o2)C(=O)NCCCN2CCOCC2)cc1	-11.2
COc1cccc(NC(=O)CN2CCN(CC(=O)Nc3ccccc3Cl)CC2)c1	-21.1
COc1ccc(C=O)cc1Cn1ccnc1C.Cl	15.4
CSc1ccc(/C=N/NC(=O)CN2CCN(Cc3ccc(Cl)cc3)CC2)cc1	2.29
CCN1CCN(c2ccc(S(=O)(=O)N3CCCCC3)cc2NC(=O)c2ccc(OC(F)F)cc2)CC1	-56.4
Cc1ccc(-c2nc3cccnc3o2)cc1NC(=O)COc1ccc(C(C)(C)C)cc1	7.31
CCOC(=O)CNC(=O)Cn1cnc2c(nnn2-c2cccc(Cl)c2)c1=O	-0.825

Structure (SMILES)	hERG current change (%, negative = inhibition) at 1uM [%]
COc1cc(C(=O)NCCOc2ccccc2)cc(OC)c1OC	16.3
Cc1ccc2nc(C)c3c(c2c1)N(c1ccc(F)cc1)CC3	-94.5
O=C(CN1CCN(CCC(=O)Nc2ccccc2F)CC1)Nc1ccc(Cl)cc1	-84.3
O=C(CNS(=O)(=O)c1cccc(C(F)(F)F)c1)Nc1ccccc1F	-2.49
CCOC(=O)C1(CCc2ccccc2)CCN(C2Cc3ccccc3C2)CC1	-18.7
Cl.c1ccc2c(NCC3CCCO3)nc(N3CCCCC3)nc2c1 (stereo not shown)	-49.3
CN(C)CCCN=Cc1c(-c2ccccc2)[nH]n(-c2nc3ccccc3s2)c1=O	-58.1
COCCN(CC1CCCN(C2Cc3ccccc3C2)C1)C(=O)CCC(N)=O (stereo not shown)	-70.8
CCOc1ccccc1-n1c(SCC(=O)Nc2nccs2)nnc1-c1ccoc1C	11.5
CCN1CCN(c2ccc(S(=O)(=O)N3CCCCC3)cc2NC(=O)/C=C/c2ccc([N+](=O)[O-])cc2)CC1	6.53
Cc1cc(-n2cccn2)ccc1CN1CCN(CC(C)C)C(CCO)C1 (stereo not shown)	0.354
Cc1ccc(C)c(NC(=S)NCCSc2ccc(Cl)cc2)c1	11.9
COc1ccc(/C(C)=N/N=C2/NC(=O)CC(C(=O)O)S2)cc1 (stereo not shown)	5.89
CCOC(=O)NNC(=O)CCn1c2c(c3ccccc31)CCCC2	6.89
Cc1ccc(-n2c(C)cc(C(=O)CSc3nnc4ccccn34)c2C)cc1	0.977
O=C(O)c1ccc(C[n+]2c(-c3ccccc3)csc2Nc2ccccc2)cc1.[Br-]	8.98
CCOC(=O)C1(CCc2ccccc2)CCN(C(=O)C2CCOCC2)CC1	-21.2
N#Cc1c(N2CCCC(O)C2)nc(N)c2c(N)nc3c(c12)CC(=O)N3C12CC3CC(CC(C3)C1)C2 (stereo not shown)	8.76
Cc1ccc(C(=O)NCCN2C3=NC[C@H](Cc4ccc(O)cc4)N3C[C@H]2Cc2ccc(O)cc2)cc1Br	-9.94
O=C(O)c1cccc(N/N=C(\N=Nc2ccccc2)c2ccccc2)c1	16.7
COCCN(C(=O)CSc1nc(-c2ccccc2)cn1N)c1c(N)n(Cc2ccccc2)c(=O)[nH]c1=O	3.04
O=C(N/N=C/c1cccc([N+](=O)[O-])c1O)C(O)(c1ccccc1)c1ccccc1	18.6

Structure (SMILES)	hERG current change (%, negative = inhibition) at 1uM [%]
COCC(=O)N1CCCC(C(=O)c2ccc(-c3ccccc3)cc2)C1 (stereo not shown)	0.927
COc1ccc(C(=O)C2CCCN(Cc3cccc4c3OCO4)C2)cc1OC (stereo not shown)	-29.3
CC[C@H]1CC2CN3CCc4c([nH]c5ccccc45)C(C(=O)OC)(C2)C13.Cl (stereo partly shown)	7.18
CC(C)C[C@H](NC(=O)c1nc[nH]c1C(=O)N[C@@H](CC(C)C)C(=O)OCc1ccccc1)C(=O)OCc1ccccc1	9.56
COc1ccccc1N/C(N)=N/c1nc(C)cc(C)n1	-2.38
Fc1cccc(Cc2noc(CN3CCCN(C4Cc5ccccc5C4)CC3)n2)c1	-86.9
CCOC(=O)N1CCN(c2nc(-c3ccc(Cl)cc3)cs2)CC1	-8.51
Cc1ccc(S(=O)(=O)NC(=O)NCc2ccc(Cl)cc2)cc1	10.1
CC(C)=CCOc1ccc2c(C)c(CC(=O)N3C[C@H]4C[C@@H](C3)c3cccc(=O)n3C4)c(=O)oc2c1C	-18.5
O=C(Cn1ccc(NC(=O)OCc2ccccc2)nc1=O)NCCCN1CCCC1=O	7.66
Cc1ccc(C(=O)N/C(=C\c2cccs2)C(=O)NCCCn2ccnc2)cc1C	-32.3
OCCC1CN(Cc2cc(F)ccc2-n2cccn2)CCN1C1CCCC1 (stereo not shown)	3.09
Cc1cccc(OCC(=O)N2CCN(C(=O)COc3ccc(Cl)cc3)CC2)c1	-56.6
O=C(NN1C(=O)c2ccccc2NC1c1ccc([N+](=O)[O-])o1)c1ccc(Br)cc1 (stereo not shown)	-27.2
CCN(Cc1ccc(NC(C)=O)cc1)CC1CCCN(CCc2cccc(F)c2)C1 (stereo not shown)	9.42
Cc1cc(Br)c2nc3c(c(C(=O)O)c2c1)CCCCC3	7.18
c1ccc(-c2nn3nnnc3c3ccccc23)cc1	-82.9
N#CCC(=O)Nc1nc(-c2ccc3c(c2)OCCO3)cs1	8.5
O=C(CCN1CCN(c2ccccc2)CC1)Nc1ccc(Cl)cc1	9.14

From article PMC4336329 (PLoS ONE, 2015)
